# Data as given in article PMC8384837, “Expanding the binding specificity for RNA recognition by a PUF domain”.
# Columns and labels:
# Assay in all cases: yeast three-hybrid, YBZ-1, SC-Leu-His + 0.5 mM 3-AT, 4 days
# Details in all cases: tags: N-Gal4 AD-HA kept; label: inside an RPR1-promoter hybrid RNA with tandem MS2 sites; ssRNA
# [1] = molecular target: PUM1 PUF domain R5-DWA (Homo sapiens, UniProt Q14671 828-1176, C1007D;R1008W;Q1011A)
# Outline: (§1)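 Sequencing with Illumina followed PCR amplification of the repeat regions from transformants grown four days on SC-Leu (input) or SC-Leu-His + 0.5 mM 3-AT (selection). The transformants were strain YBZ-1 with a LexA–MS2 coat fusion and a HIS3 reporter, carrying Pumilio-1 PUF domain libraries and matching RNA elements. The interaction score is the log change in variant frequency from input to selection, computed in log2 with a pseudocount of 1 for absent variants.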
# [2] = molecular target: PUM1 PUF domain R5-GHA (Homo sapiens, UniProt Q14671 828-1176, C1007G;R1008H;Q1011A)
# Outline: as §1
# [3] = molecular target: PUM1 PUF domain R5-RDK (Homo sapiens, UniProt Q14671 828-1176, C1007R;R1008D;Q1011K)
# Outline: as §1
# [4] = molecular target: PUM1 PUF domain R4-VYG (Homo sapiens, UniProt Q14671 828-1176, N971V;H972Y;Q975G)
# Outline: as §1
# [5] = molecular target: PUM1 PUF domain R7-VTR (Homo sapiens, UniProt Q14671 828-1176, S1079V;N1080T;E1083R)
# PUM1 PUF domain R7-VTR, sequence (Q14671 828-1176 S1079V/N1080T/E1083R): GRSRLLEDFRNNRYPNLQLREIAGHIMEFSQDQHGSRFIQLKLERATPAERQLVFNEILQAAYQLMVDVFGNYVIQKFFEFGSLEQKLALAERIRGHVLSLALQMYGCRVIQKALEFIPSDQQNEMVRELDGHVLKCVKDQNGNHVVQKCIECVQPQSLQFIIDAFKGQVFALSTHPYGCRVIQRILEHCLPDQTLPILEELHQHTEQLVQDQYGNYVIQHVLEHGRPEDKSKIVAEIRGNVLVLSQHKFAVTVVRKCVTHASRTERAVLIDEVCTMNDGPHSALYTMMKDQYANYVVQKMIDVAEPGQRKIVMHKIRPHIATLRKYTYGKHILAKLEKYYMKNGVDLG
# Outline: as §1
# [6] = molecular target: PUM1 PUF domain R7-RVT (Homo sapiens, UniProt Q14671 828-1176, S1079R;N1080V;E1083T)
# PUM1 PUF domain R7-RVT, sequence (Q14671 828-1176 S1079R/N1080V/E1083T): as the sequence (Q14671 828-1176 S1079V/N1080T/E1083R) above, with V252R, T253V, R256T counted along it
# Outline: as §1
# [7] = molecular target: PUM1 PUF domain R5-EFD (Homo sapiens, UniProt Q14671 828-1176, C1007E;R1008F;Q1011D)
# Outline: as §1
# [8] = molecular target: PUM1 PUF domain R5-CHQ (Homo sapiens, UniProt Q14671 828-1176, R1008H)
# Outline: as §1
# [9] = molecular target: PUM1 PUF domain R1-CGE (Homo sapiens, UniProt Q14671 828-1176, S863C;R864G;Q867E)
# PUM1 PUF domain R1-CGE, sequence (Q14671 828-1176 S863C/R864G/Q867E): as the sequence (Q14671 828-1176 S1079V/N1080T/E1083R) above, with S36C, R37G, Q40E, V252S, T253N, R256E counted along it
# Outline: as §1
# [10] = molecular target: PUM1 PUF domain R8-KKT (Homo sapiens, UniProt Q14671 828-1176, N1122K;Y1123K;Q1126T)
# Outline: as §1
sequence,measurement,setting,value
GGCUAGAACUAGUGGAUCCCCCGGCGCCCGGCGGCUCGAGCCCGGGUAAGUGUGAAUAGUCUGCAUGCCGCCGGGCGCCAUGCCUGCAGGUCGACUCUAGAAAACAUG,binding signal,[1],4.75 log2 enrichment (interaction score)
same,binding signal,[2],3.2 log2 enrichment (interaction score)
same,binding signal,[3],4.56 log2 enrichment (interaction score)
GGCUAGAACUAGUGGAUCCCCCGGCGCCCGGCGGCUCGAGCCCGGGUAAGUGUUAAUAGUCUGCAUGCCGCCGGGCGCCAUGCCUGCAGGUCGACUCUAGAAAACAUG,binding signal,[1],5.07 log2 enrichment (interaction score)
same,binding signal,[2],2.33 log2 enrichment (interaction score)
GGCUAGAACUAGUGGAUCCCCCGGCGCCCGGCGGCUCGAGCCCGGGUAAGUGUAGAUAGUCUGCAUGCCGCCGGGCGCCAUGCCUGCAGGUCGACUCUAGAAAACAUG,binding signal,[4],5.26 log2 enrichment (interaction score)
GGCUAGAACUAGUGGAUCCCCCGGCGCCCGGCGGCUCGAGCCCGGGUAAGUUUAAAUAGUCUGCAUGCCGCCGGGCGCCAUGCCUGCAGGUCGACUCUAGAAAACAUG,binding signal,[5],3.74 log2 enrichment (interaction score)
same,binding signal,[6],2.57 log2 enrichment (interaction score)
GGCUAGAACUAGUGGAUCCCCCGGCGCCCGGCGGCUCGAGCCCGGGUAAGUGUAAAUAGUCUGCAUGCCGCCGGGCGCCAUGCCUGCAGGUCGACUCUAGAAAACAUG,binding signal,[7],4.36 log2 enrichment (interaction score)
same,binding signal,[1],1.76 log2 enrichment (interaction score)
same,binding signal,[2],3.68 log2 enrichment (interaction score)
same,binding signal,[8],2.46 log2 enrichment (interaction score)
GGCUAGAACUAGUGGAUCCCCCGGCGCCCGGCGGCUCGAGCCCGGGUAAGUGUAAAUGGUCUGCAUGCCGCCGGGCGCCAUGCCUGCAGGUCGACUCUAGAAAACAUG,binding signal,[9],3.82 log2 enrichment (interaction score)
GGCUAGAACUAGUGGAUCCCCCGGCGCCCGGCGGCUCGAGCCCGGGUAAGUGUCAAUAGUCUGCAUGCCGCCGGGCGCCAUGCCUGCAGGUCGACUCUAGAAAACAUG,binding signal,[1],2.25 log2 enrichment (interaction score)
GGCUAGAACUAGUGGAUCCCCCGGCGCCCGGCGGCUCGAGCCCGGGUAAGCGUAAAUAGUCUGCAUGCCGCCGGGCGCCAUGCCUGCAGGUCGACUCUAGAAAACAUG,binding signal,[10],3.48 log2 enrichment (interaction score)
